Results: PubChem BioAssay (NCATS)
Where “and” joins values, the source holds several entries; their conditions need not be identical. Equal values may be shown once. Results filed as inconclusive are left out. Where a call stands in place of a potency, no number is given. Calls of active or inactive are those of the source. Unless noted, calls follow the shape of the dose curve; as a rule, active = well fitted curve in the direction sought with a large enough effect; inconclusive = small, poorly fitted or top-dose-only effect, or another doubt; inactive = no such curve, though single readings can be large; an effect the other way counts as inactive or inconclusive.

Columns and labels:
[1] = Primary qHTS for small molecule stabilizers of the endoplasmic reticulum resident proteome: Secreted ER Calcium Modulated Protein (SERCaMP) assay (AID 1508630)
Outline: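 GLuc-SERCaMP-expressing SH-SY5Y cells, pretreated 16 h with compound, are challenged with thapsigargin to empty ER calcium stores; after 4 h, coelenterazine is added directly to the medium and luminescence is imaged.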

[2] = target: Cytochrome P450 2D6 (Homo sapiens) (UniProt P10635); experiment: Cytochrome P450 family 2 subfamily D member 6 (CYP2D6) small molecule antagonists: luciferase biochemical (cell-free) qHTS assay (AID 1645840; active = well fitted curve in the direction sought with a large enough effect in the repeat runs; an effect the other way counts as inactive or inconclusive; also: nearly all actives have a fitted effect of over 55% in size)
Cytochrome P450 2D6 (Homo sapiens), sequence (P10635 whole entry, looked up): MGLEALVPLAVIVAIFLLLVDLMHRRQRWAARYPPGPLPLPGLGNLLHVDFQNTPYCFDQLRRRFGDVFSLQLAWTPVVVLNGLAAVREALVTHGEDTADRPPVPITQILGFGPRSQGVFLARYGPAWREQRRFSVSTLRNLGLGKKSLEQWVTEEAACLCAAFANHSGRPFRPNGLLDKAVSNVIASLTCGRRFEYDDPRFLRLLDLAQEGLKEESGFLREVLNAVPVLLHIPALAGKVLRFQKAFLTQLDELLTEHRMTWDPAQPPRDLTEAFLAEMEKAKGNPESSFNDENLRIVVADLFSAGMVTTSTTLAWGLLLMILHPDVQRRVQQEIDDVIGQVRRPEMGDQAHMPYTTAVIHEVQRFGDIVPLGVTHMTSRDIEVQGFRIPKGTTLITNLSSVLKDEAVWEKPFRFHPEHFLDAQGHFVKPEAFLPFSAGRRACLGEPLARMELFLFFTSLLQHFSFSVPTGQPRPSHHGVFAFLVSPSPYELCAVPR
Outline: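 P450-Glo luminescent screen: recombinant CYP2D6 enzyme–proluciferin substrate mix preincubated with compound 10 min at room temperature, then NADPH regeneration added for 1 h at room temperature. Detection reagent added for 20 min; luciferin light read as relative luminescence units.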

[3] = target: Cytochrome P450 2C9 (Homo sapiens) (UniProt P11712); experiment: Cytochrome P450 family 2 subfamily C member 9 (CYP2C9) small molecule antagonists: luciferase biochemical (cell-free) qHTS assay (AID 1645842; active = well fitted curve in the direction sought with a large enough effect in the repeat runs; an effect the other way counts as inactive or inconclusive; also: nearly all actives have a fitted effect of over 55% in size)
Cytochrome P450 2C9 (Homo sapiens), sequence (P11712 whole entry, looked up): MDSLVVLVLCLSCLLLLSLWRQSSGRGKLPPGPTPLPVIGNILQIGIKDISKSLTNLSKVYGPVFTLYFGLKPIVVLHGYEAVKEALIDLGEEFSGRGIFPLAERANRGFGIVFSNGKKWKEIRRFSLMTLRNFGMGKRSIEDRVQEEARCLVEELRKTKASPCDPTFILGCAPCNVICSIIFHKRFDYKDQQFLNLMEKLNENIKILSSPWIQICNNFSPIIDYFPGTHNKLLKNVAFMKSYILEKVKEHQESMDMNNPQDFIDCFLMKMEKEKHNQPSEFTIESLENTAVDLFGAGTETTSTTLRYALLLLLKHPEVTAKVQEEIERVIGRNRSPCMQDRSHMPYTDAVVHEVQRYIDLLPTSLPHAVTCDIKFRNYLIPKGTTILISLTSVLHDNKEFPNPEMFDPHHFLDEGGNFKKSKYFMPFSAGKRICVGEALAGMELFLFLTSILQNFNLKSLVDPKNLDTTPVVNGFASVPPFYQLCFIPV
Outline: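 Luminescence, after 20 min with luciferin detection reagent, reflected CYP2C9 turnover during a 1 h NADPH-driven reaction at 37C. Enzyme-substrate mix contained 0.4% bovine serum albumin and was preincubated with compound 10 min at room temperature.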

[4] = Primary qHTS for inhibitors of nuclear receptor binding SET domain protein 2 (NSD2) in an isogenic RCH-ACV NSD2 p.E1099K mutant (9B) (AID 1645876); also: nearly all actives have a fitted effect of over 70% in size
[5] = Primary qHTS for inhibitors of nuclear receptor binding SET domain protein 2 (NSD2) in an RCH-ACV wild type WT cells (2C) (AID 1645877); also: nearly all actives have a fitted effect of over 70% in size
Potency is read from the fitted curve at half-maximal effect.

CN1CCC(COc2cnc(-c3cccc(Cn4nc(-c5cccc(C#N)c5)ccc4=O)c3)nc2)CC1
Potency [1]: inactive
Potency [2]: inactive
Potency [3]: 16.9 µM (active)
Potency [4]: 11.8 µM (active) and 16.3 µM (active)
Potency [5]: 10.5 µM (active) and 16.3 µM (active)

COc1ccc(CCC(=O)Nc2nc3ccc(Cl)cc3s2)cc1OC
Potency [1]: inactive
Potency [2]: inactive
Potency [3]: 6.01 µM (active)
Potency [4]: inactive
Potency [5]: inactive

Cc1ccccc1-n1c(Cn2nc(-c3cccc(O)c3)c3c(N)ncnc32)nc2cccc(C)c2c1=O
Potency [1]: inactive
Potency [2]: inactive
Potency [3]: 2.13 µM (active)
Potency [4]: 0.186 µM (active)
Potency [5]: 0.728 µM (active)

CCOC(=O)N1c2ccc(C(F)(F)F)cc2[C@@H](N(Cc2cc(C(F)(F)F)cc(C(F)(F)F)c2)C(=O)OC)C[C@H]1CC
Potency [1]: inactive
Potency [2]: inactive
Potency [3]: inactive
Potency [4]: inactive
Potency [5]: inactive

O=S(=O)(O)c1ccc2cc(N=Nc3cc(S(=O)(=O)O)c4cccnc4c3O)ccc2c1
Potency [1]: inactive
Potency [2]: inactive
Potency [4]: inactive
Potency [5]: inactive

Cc1cnc(-c2cc(N3CCN(C(=O)CCS(C)(=O)=O)CC3)ncc2Cl)c(C)c1
Potency [1]: inactive
Potency [2]: inactive
Potency [3]: 21.3 µM (active)
Potency [4]: inactive
Potency [5]: inactive

Cc1ccc2c(c1)c1c(n2CCc2ccc(C)nc2)CCN(C)C1
Potency [1]: inactive
Potency [2]: 8.49 µM (active)
Potency [3]: 10.7 µM (active)
Potency [4]: 14.5 µM (active)

Cc1cnc(Nc2cccc(CN3CCOCC3)c2)nc1Nc1cccc(S(=O)(=O)NC(C)(C)C)c1
Potency [1]: inactive
Potency [2]: 15.1 µM (active)
Potency [3]: 5.35 µM (active)
Potency [4]: 0.515 µM (active)
Potency [5]: 0.515 µM (active)

COc1cc(Nc2nc3ccccc3nc2NS(=O)(=O)c2ccc(NC(=O)c3ccc(C)c(OC)c3)cc2)cc(OC)c1
Potency [1]: 8.41 µM (active)
Potency [2]: inactive
Potency [4]: inactive
Potency [5]: inactive

CC1(COc2ccc3c(c2)ncn3-c2ccc3cccc(N4CCC(N)CC4)c3n2)COC1
Potency [1]: inactive
Potency [2]: 15.1 µM (active)
Potency [4]: 1.83 µM (active) and 1.32 µM (active)
Potency [5]: 2.05 µM (active) and 1.86 µM (active)

O[C@@H](COc1cccc2ncccc12)CN1CCN(C2c3ccccc3[C@@H]3[C@H](c4ccccc42)C3(F)F)CC1 (stereo partly specified)
Potency [1]: inactive
Potency [2]: 13.8 µM (active) and 10.7 µM (active)
Potency [3]: 10.7 µM (active)
Potency [4]: 15 µM (active)
Potency [5]: 10.6 µM (active)

Cc1cn([C@@H]2C[C@@H](O)[C@H](CO)O2)c(=O)[nH]c1=O
Potency [1]: inactive
Potency [2]: inactive
Potency [3]: inactive
Potency [4]: inactive
Potency [5]: inactive

CCc1cccc(CC)c1NC(=O)N1Cc2[nH]nc(NC(=O)c3ccc(N4CCN(C)CC4)cc3)c2C1
Potency [1]: inactive
Potency [2]: inactive
Potency [4]: 817 nM (active) and 1.18 µM (active)
Potency [5]: 409 nM (active) and 468 nM (active)

CNC1CCC(N(Cc2cccc(-c3ccncc3)c2)C(=O)c2sc3ccccc3c2Cl)CC1 (stereo unspecified)
Potency [1]: inactive
Potency [2]: 4.25 µM (active)
Potency [3]: 10.7 µM (active)
Potency [4]: 5.15 µM (active) and 9.34 µM (active)
Potency [5]: 5.78 µM (active) and 7.42 µM (active)

CNC(=O)c1c(-c2ccc(F)cc2)oc2cc(N(CCO)S(C)(=O)=O)c(C3CC3)cc12
Potency [1]: inactive
Potency [2]: inactive
Potency [3]: 10.7 µM (active)
Potency [4]: inactive
Potency [5]: inactive

O=c1[nH]nc(OCCCc2ccc(Cl)cc2)c(NCc2cccnc2)c1Br
Potency [1]: inactive
Potency [2]: 10.7 µM (active)
Potency [3]: 1.51 µM (active)
Potency [4]: 8.17 µM (active)
Potency [5]: 9.16 µM (active)

O=C(Nc1ccc(OC(F)(F)F)cc1)c1sccc1NCc1ccnc2ccccc12
Potency [1]: inactive
Potency [2]: 16.9 µM (active)
Potency [4]: 16.6 µM (active) and 14.6 µM (active)
Potency [5]: 18.6 µM (active)

Nc1ccc(-c2ccc3ncc4ccc(=O)n(-c5cccc(C(F)(F)F)c5)c4c3c2)cn1
Potency [1]: inactive
Potency [2]: 23.9 µM (active)
Potency [3]: 2.13 µM (active)
Potency [4]: 14.8 nM (active) and 23.1 nM (active)
Potency [5]: 20.9 nM (active) and 18.4 nM (active)

COc1ccc(-c2cc3nccn3c(Nc3ncccc3C(N)=O)n2)cc1OC
Potency [1]: inactive
Potency [2]: inactive
Potency [4]: 0.649 µM (active)
Potency [5]: 0.728 µM (active)

CN(C)CCN(Cc1ccc(Cl)cc1)c1ccccn1
Potency [1]: inactive
Potency [2]: 0.0692 µM (active)
Potency [4]: inactive

CC(C)C[C@@H](C(=O)N[C@H](C(=O)OC1CCCC1)c1ccccc1)[C@H](O)C(=O)NO
Potency [1]: inactive
Potency [2]: inactive
Potency [3]: 5.35 µM (active)
Potency [4]: 14.8 µM (active)
Potency [5]: 14.8 µM (active)
